Reference: the supplement of paper PMC9694430

Columns and labels:
Assay in all cases: thermal shift delta Tm vs DMSO control; higher = stronger stabilization (binding)
Conditions in all cases: 12.5 µM; protein concentration 2 µM
LOC_OS01G01410-cb001 = test system: LOC_OS01G01410-cb001
Procedure, shortened: (§1)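 Thermal shift values come from differential scanning fluorimetry on purified rice kinase domains made in E. coli, with melting temperatures obtained from Boltzmann fits. Samples of 19.5 μl held 2 μM kinase, 100 mM potassium phosphate pH 7.5, 150 mM NaCl, 10% glycerol, 5 × SYPRO Orange and compound in DMSO, and were heated from 25°C to 95°C at 0.05°C/s. Each shift is a triplicate mean relative to the DMSO-only protein sample.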

LOC_OS01G02750-cb003 = test system: LOC_OS01G02750-cb003
Procedure, shortened: as §1

LOC_OS01G10900-cb004 = test system: LOC_OS01G10900-cb004
Procedure, shortened: as §1

LOC_OS01G13800-cb001 = test system: LOC_OS01G13800-cb001
Procedure, shortened: as §1

LOC_OS01G14860-cb001 = test system: LOC_OS01G14860-cb001
Procedure, shortened: as §1

LOC_OS01G21960-cb002 = test system: LOC_OS01G21960-cb002
Procedure, shortened: as §1

LOC_OS01G39600-cb002 = test system: LOC_OS01G39600-cb002
Procedure, shortened: as §1

LOC_OS01G48390-cb002 = test system: LOC_OS01G48390-cb002
Procedure, shortened: as §1

LOC_OS01G51400-cb002 = test system: LOC_OS01G51400-cb002
Procedure, shortened: as §1

LOC_OS01G52050-cb004 = test system: T1, LOC_OS01G52050-cb004
T1 sequence (whole entry): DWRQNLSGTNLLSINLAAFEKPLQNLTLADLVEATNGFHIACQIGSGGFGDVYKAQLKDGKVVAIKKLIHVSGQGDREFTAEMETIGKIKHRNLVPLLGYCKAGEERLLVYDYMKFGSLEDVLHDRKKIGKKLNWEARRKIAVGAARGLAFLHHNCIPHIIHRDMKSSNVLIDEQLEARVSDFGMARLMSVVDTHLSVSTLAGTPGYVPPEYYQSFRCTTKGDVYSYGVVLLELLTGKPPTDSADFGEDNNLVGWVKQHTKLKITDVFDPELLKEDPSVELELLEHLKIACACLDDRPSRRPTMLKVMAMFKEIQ
Procedure, shortened: as §1

LOC_OS01G57100-cb003 = test system: LOC_OS01G57100-cb003
Procedure, shortened: as §1

LOC_OS01G60330-cb001 = test system: LOC_OS01G60330-cb001
Procedure, shortened: as §1

LOC_OS01G60700-cb002 = test system: LOC_OS01G60700-cb002
Procedure, shortened: as §1

LOC_OS01G63280-cb003 = test system: LOC_OS01G63280-cb003
Procedure, shortened: as §1

LOC_OS01G67340-cb003 = test system: LOC_OS01G67340-cb003
Procedure, shortened: as §1

LOC_OS01G70970-cb002 = test system: LOC_OS01G70970-cb002
Procedure, shortened: as §1

LOC_OS02G07810-cb001 = test system: LOC_OS02G07810-cb001
Procedure, shortened: as §1

LOC_OS02G08530-cb003 = test system: LOC_OS02G08530-cb003
Procedure, shortened: as §1

LOC_OS02G14120-cb001 = test system: LOC_OS02G14120-cb001
Procedure, shortened: as §1

LOC_OS02G17970-cb001 = test system: LOC_OS02G17970-cb001
Procedure, shortened: as §1
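Further: purified Escherichia coli-expressed rice kinase domain construct.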

SMILES	thermal shift delta Tm (LOC_OS01G01410-cb001)	thermal shift delta Tm (LOC_OS01G02750-cb003)	thermal shift delta Tm (LOC_OS01G10900-cb004)	thermal shift delta Tm (LOC_OS01G13800-cb001)	thermal shift delta Tm (LOC_OS01G14860-cb001)	thermal shift delta Tm (LOC_OS01G21960-cb002)	thermal shift delta Tm (LOC_OS01G39600-cb002)	thermal shift delta Tm (LOC_OS01G48390-cb002)	thermal shift delta Tm (LOC_OS01G51400-cb002)	thermal shift delta Tm (LOC_OS01G52050-cb004)	thermal shift delta Tm (LOC_OS01G57100-cb003)	thermal shift delta Tm (LOC_OS01G60330-cb001)	thermal shift delta Tm (LOC_OS01G60700-cb002)	thermal shift delta Tm (LOC_OS01G63280-cb003)	thermal shift delta Tm (LOC_OS01G67340-cb003)	thermal shift delta Tm (LOC_OS01G70970-cb002)	thermal shift delta Tm (LOC_OS02G07810-cb001)	thermal shift delta Tm (LOC_OS02G08530-cb003)	thermal shift delta Tm (LOC_OS02G14120-cb001)	thermal shift delta Tm (LOC_OS02G17970-cb001)
CC(C)c1ccc2oc3nc(N)c(C(=O)O)cc3c(=O)c2c1 [Amlexanox]	0.99 °C	0.05 °C	0.62 °C	-0.62 °C	0.4 °C	-0.2 °C	2.5 °C	-0.03 °C	0.2 °C	1.26 °C	1.39 °C	3.07 °C	0.37 °C	0.05 °C	0.99 °C	4.3 °C	0.24 °C	1.49 °C	0.32 °C	-0.09 °C
Cc1ncc(CO)c(CO)c1O [Pyridoxine]	-0.03 °C	0.64 °C	0.29 °C	-0.11 °C	0.24 °C	0.13 °C	-0.13 °C	0.22 °C	0.06 °C	4.05 °C	-0.85 °C	-0.2 °C	-0.29 °C	-0.26 °C	0.08 °C	0.33 °C	-0.63 °C	0.26 °C	0.41 °C	0.66 °C
CCn1c(=O)c(-c2ccc(-c3cncs3)cc2Cl)cc2cnc(Nc3ccc(N4CCN(C)CC4)cc3)nc21	0.16 °C	-0.15 °C	0.42 °C	0.34 °C	0.12 °C	0.22 °C	-0.49 °C	-0.5 °C	0.02 °C	-0.32 °C	1.89 °C	1.07 °C	0.86 °C	0.25 °C	1.37 °C	0.17 °C	0.59 °C	0.55 °C	-0.39 °C	0.23 °C
Cc1cc(Nc2ncc(Cl)c(Nc3ccccc3S(=O)(=O)C(C)C)n2)c(OC(C)C)cc1C1CCNCC1 [Ceritinib (LDK378)]	0.47 °C	1.1 °C	0.21 °C	-0.57 °C	0.83 °C	0.34 °C	2.1 °C	0.85 °C	0.35 °C	0.22 °C	1.94 °C	0.68 °C	1.4 °C	0.34 °C	0.19 °C	0.94 °C	0.36 °C	5.56 °C	1.28 °C	0.2 °C
Cn1cnc2c(F)c(Nc3ccc(Br)cc3Cl)c(C(=O)NOCCO)cc21 [Selumetinib (AZD6244)]	0.81 °C	-0.16 °C	0.43 °C	0.45 °C	0.22 °C	0.07 °C	0.25 °C	1.04 °C	0.36 °C	0.08 °C	0.72 °C	0.77 °C	1.13 °C	-0.08 °C	-0.85 °C	0.48 °C	0.62 °C	0.39 °C	0.1 °C	0.19 °C
CO[C@@H](C)Cn1c(=O)n(C)c2cnc3ccc(-c4cncc(C(C)(C)O)c4)cc3c21	0.7 °C	1.17 °C	0.3 °C	0.76 °C	0.77 °C	0.72 °C	0.26 °C	0.5 °C	0.38 °C	1.9 °C	1.94 °C	0.57 °C	1.37 °C	0.84 °C	0.62 °C	0.44 °C	0.65 °C	1.76 °C	2.83 °C	0.61 °C
CN(C)C/C=C/C(=O)Nc1ccc(C(=O)Nc2cccc(Nc3ncc(Cl)c(-c4c[nH]c5ccccc45)n3)c2)cc1	4.03 °C	6.62 °C	0.47 °C	1.95 °C	7.28 °C	4.75 °C	2.35 °C	3.99 °C	1.75 °C	9.77 °C	4.58 °C	12.2 °C	2.21 °C	1.68 °C	4.17 °C	11.9 °C	1.36 °C	5.36 °C	10.1 °C	1.88 °C
CCCCCCCCCCCCc1ccc(S(=O)(=O)Nc2nncs2)cc1	0.38 °C	0.24 °C	0.46 °C	0.29 °C	0.62 °C	1.26 °C	0.44 °C	0.62 °C	-0.04 °C	1.1 °C	2.08 °C	0.81 °C	0.86 °C	0.54 °C	-1.07 °C	0.27 °C	1.33 °C	0.91 °C	-0.22 °C	0.86 °C
CC(C)CCN1c2nc(Nc3cc(F)c(O)c(F)c3)ncc2N(C)C(=O)C1C (stereo not given)	2.96 °C	1.52 °C	2.63 °C	0.08 °C	3.74 °C	1.92 °C	3.67 °C	1.58 °C	0.67 °C	5.38 °C	1.71 °C	6.27 °C	2.07 °C	7.85 °C	8.73 °C	4.67 °C	1.13 °C	2.78 °C	3.11 °C	1.38 °C
COc1ccc2c(Oc3ccc(NC(=O)c4c(C)n(CC(C)(C)O)n(-c5ccccc5)c4=O)nc3)ccnc2c1	0.36 °C	1.62 °C	0.28 °C	-0.07 °C	1.58 °C	0.62 °C	-0.29 °C	0.51 °C	0.18 °C	1.2 °C	1.79 °C	0.76 °C	0.86 °C	1.14 °C	0.79 °C	0.65 °C	1.3 °C	0.98 °C	5.4 °C	0.76 °C
C[C@@H]1COC(Nc2ccc3ncnc(Nc4ccc(OCc5nccs5)c(Cl)c4)c3c2)=N1 [Varlitinib]	2.18 °C	0.28 °C	0.95 °C	0.39 °C	1.1 °C	2.04 °C	0.66 °C	1.02 °C	0.22 °C	0.92 °C	1.92 °C	1.09 °C	1.53 °C	1.44 °C	0.64 °C	0.88 °C	0.94 °C	0.76 °C	0.74 °C	1.04 °C
